Rows were chosen to be rich in hits. Some 1.3% of all compounds tested hit in one or more screens of this group.
Gli-Sufu block: antagonists of Gli-Sufu signaling; Sufu-KO-LIGHT fibroblasts, Gli luciferase reporter luminescence; inhibition, % at 5 µM; actives 0.74% (n = 340,000);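 active = inhibition above about 55%, limit read from the data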;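 also: 0% = DMSO-treated cells and 100% = wells with medium but no cells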
LRH-1 inv ag: NR5A2 inverse agonism in reporter assay; O00482; HEK293T StAR-luciferase reporter, LRH-1 transfected, 24 h; inhibition, % at 3.6 µM; actives 0.13% (n = 360,000); AID 602396;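 active = inhibition above the mean inhibition of all tested compounds plus 3 SD, cut at about 73% in these data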;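 also: 0% = DMSO wells and 100% = reporter-only cells lacking LRH-1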
Target sequence (O00482 whole entry, looked up): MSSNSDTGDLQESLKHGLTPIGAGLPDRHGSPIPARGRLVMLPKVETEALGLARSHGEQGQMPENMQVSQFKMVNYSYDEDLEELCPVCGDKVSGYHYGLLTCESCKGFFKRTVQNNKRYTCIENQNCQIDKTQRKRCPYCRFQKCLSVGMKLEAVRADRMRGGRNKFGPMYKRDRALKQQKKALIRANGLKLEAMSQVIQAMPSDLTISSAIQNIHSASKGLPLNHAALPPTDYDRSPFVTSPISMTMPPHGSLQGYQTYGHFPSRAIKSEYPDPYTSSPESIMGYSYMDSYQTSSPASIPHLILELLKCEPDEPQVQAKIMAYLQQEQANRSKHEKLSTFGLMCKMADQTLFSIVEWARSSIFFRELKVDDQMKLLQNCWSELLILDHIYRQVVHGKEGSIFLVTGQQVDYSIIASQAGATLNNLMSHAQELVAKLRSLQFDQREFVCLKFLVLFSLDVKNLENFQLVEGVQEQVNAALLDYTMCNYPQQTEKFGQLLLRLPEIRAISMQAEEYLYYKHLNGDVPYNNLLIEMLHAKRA
NCOA1 inh: human NCOA1 inhibition. AID 588354. Q15788. HEK293 GAL4-SRC1 luciferase reporter, luminescence. actives 0.12% (n = 360,000). inhibition, % at 3.6 µM;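 active = inhibition above the campaign mean plus 3 SD, with each screening campaign given its own cutoff, cut at about 60% in these data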;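 also: 0% = DMSO treated cells and 100% = gossypol at 36 µM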
SRC3 inh: human NCOA3 inhibition. HEK293 GAL4-SRC3 luciferase reporter, luminescence. inhibition, % at 3.6 µM. actives 0.17% (n = 360,000). AID 588352;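 active = inhibition above a per-campaign cutoff, the mean of all compounds plus 3 SD, cut at about 60% in these data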;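 also: 0% = DMSO-treated cells and 100% = gossypol-treated cells at 36 µM; higher means less SRC3-driven luciferase light from the GAL4 reporter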
NCOA2 inhibitor: inhibits human steroid receptor coactivator 2. Q15596. HEK293 GAL4-SRC2 luciferase reporter, luminescence. inhibition, % at 9 µM. actives 0.17% (n = 370,000). AID 651957;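 active = inhibition above the mean inhibition of all tested compounds plus 3 SD, set per campaign, cut at about 52% in these data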;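 also: 0% = DMSO treated cells and 100% = cells given Gossypol at 36 µM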
COUP-TFII inh: inhibitors of human COUP-TFII (NR2F2); HEK293T NGFI-A luciferase reporter, luminescence; P24468; AID 686940; inhibition, % at 8.6 µM; actives 0.7% (n = 370,000);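 active = inhibition above a per-plate cutoff, mean inhibition of test wells between control levels plus 3 SD, cut at about 38% in these data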;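 also: cells cotransfected with COUP-TFII expression vector driving the NGFI-A reporter; 0% = median of COUP-TF2 test wells and 100% = reporter-only cells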
* = called active by the depositor; / = no result shown.

SMILES	Gli-Sufu block	LRH-1 inv ag	NCOA1 inh	SRC3 inh	NCOA2 inhibitor	COUP-TFII inh
Cc1ccc(N(C(=O)CCl)C(C(=O)NC2CCCCC2)c2cccnc2)cc1C (stereo not drawn)	93.4*	/	/	/	62.9*	21.1
CC(C)(C)OC(=O)NCc1ccc(CNC(=O)c2nc[nH]c2C(=O)NCc2ccc(CNC(=O)OC(C)(C)C)cc2)cc1	35.7	26.6	12.0	18.1	-3.6	46.5*
COC(=O)C[C@@H]1CC[C@H]2[C@@H](COc3ccc(NS(=O)(=O)c4ccccc4F)cc3C(=O)N2C)O1	/	/	/	/	8.8	-5.0
COc1cccc(CNC(=O)[C@H]2CCCN2C(=O)[C@H]2CCCN2S(=O)(=O)c2cccc(C)c2)c1	/	/	/	/	-8.1	-1.7
CCN(CC(=O)Nc1c(F)cccc1F)C(=O)c1cc(S(=O)(=O)N(C)C)ccc1N1CCCC1	12.6	4.8	-0.3	1.9	16.9	-9.4
CN(C)c1ccc(C=c2c3ccccc3n3c2c2ccccc2[n+]3C)cc1	44.4	73.0*	12.9	34.2	0.6	51.2*
C[C@@H](C(=O)Nc1ccc2c(c1)OCCO2)n1c(=O)[nH]c2ccccc2c1=O	45.5	52.1	60.7	67.2*	41.4	27.6
CN(C)CCCN1C(=O)c2cccc3cccc(c23)C1=O	1.3	-13.8	2.0	1.8	-15.5	-4.3
C[n+]1c(-c2ccccc2)cc2c(=Cc3ccc([N+](=O)[O-])cc3)c3ccccc3n21	21.6	-1.0	0.2	4.7	-10.2	-7.4
CCOc1ccccc1O[C@H](c1ccccc1)[C@H]1CNCCO1	-2.7	53.5	70.4*	56.9	15.4	-8.0
O=[N+]([O-])c1ccc(NN=Cc2ccc(O)cc2O)nc1	-11.2	-4.4	-45.5	-6.8	-15.1	-68.9
CC(COc1ccccc1C#N)CN1CCC(C(O)(c2ccccc2)c2ccccc2)CC1 (stereo not drawn)	/	/	/	/	7.1	1.2
Cc1cc(C(=O)Nc2ccc(CC(=O)O)cc2)c(C)o1	-8.9	9.9	-8.3	6.9	54.9*	13.3
Oc1c(Br)cc(Br)cc1/C=N/Nc1ccc(Cl)nn1	90.2*	-0.7	4.7	16.8	-12.4	1.2
Cc1ccc(C(=O)COC(=O)c2cc(Cl)nc3ccccc23)cc1	-1.7	0.8	-31.7	5.4	-10.2	-9.5
CN1c2ccccc2N(C)C1(C)c1ccccc1	60.7*	12.8	-10.6	-4.6	-24.8	4.7
COc1ccccc1NC1=C(N2CCCCC2)C(=O)c2ccccc2C1=O	12.4	97.1*	73.6*	79.7*	/	/
CCC(C)(C)c1ccc(OCCCC[n+]2ccc(C)cc2)c(C(C)(C)CC)c1	83.7*	/	/	/	4.2	27.3
CCN(CC)c1ccc2nc3ccccc3[n+](CC)c2c1	25.7	76.2*	62.6*	67.8*	/	/
CC(C)(C)N1Cc2nnn(Cc3ccccc3)c2-c2cc(N3CCCCC3)ccc2S1(=O)=O	/	/	/	/	-8.6	5.0
COc1nc(Nc2nc3ccccc3c(=O)[nH]2)nc2ccc(C)cc12	62.9*	5.6	-0.8	8.5	-34.7	24.2
Cc1nc(SCC(N)=O)[nH]c(=O)c1C	/	/	/	/	/	-1.2
CCCN1CCS(=O)(=O)N(Cc2cn(Cc3ccc(C)cc3)nn2)C(C(=O)OC)C1 (stereo not drawn)	/	/	/	/	18.2	-15.3
CCOc1cc2c(cc1OCC)C(c1ccc(OC)cc1)N(c1ccccc1)C(=O)C2 (stereo not drawn)	0.4	75.6*	-28.0	-33.2	-21.4	2.7
CCOc1ccc(-n2c(SCC(=O)Nc3ccc(S(=O)(=O)Nc4cc(C)nc(C)n4)cc3)nnc2-c2ccco2)cc1	/	/	/	/	-16.9	-12.6
SMILES	Gli-Sufu block	LRH-1 inv ag	NCOA1 inh	SRC3 inh	NCOA2 inhibitor	COUP-TFII inh
C/C(CC(=O)NC1C2CC3CC(C2)CC1C3)=N\NC(=O)Cc1cccs1 (stereo not drawn)	-1.2	-9.6	-23.6	-9.1	98.1*	-10.6
CCCCCCCCCCCCCCCC[N+](C)(C)CCN(Cc1ccc(OC)cc1)c1ncccn1	64.1*	21.3	8.1	-15.5	/	/
CCc1ccc(-c2cc(C(=O)N/N=C/c3c[nH]c4ccccc34)[nH]n2)cc1	-30.4	-94.3	-64.2	-61.4	-17.1	-36.1
N#Cc1ccc(C(=O)Oc2coc(CSc3ncccn3)cc2=O)cc1	/	/	/	/	/	11.8
CCN1CCN(Cc2ccc(NC(=O)c3ccc(C)c(NC(=O)c4cncc(-c5cccs5)c4)c3)cc2C(F)(F)F)CC1	72.3*	47.6	24.2	30.6	/	/
c1ccc(-c2cccc(-c3ccccn3)n2)nc1	85.2*	97.6*	80.6*	83.6*	/	/
COc1ccccc1-n1cc([C@@H]2C[C@H]3CN(c4ccccc4)C(=O)[C@]34CCCN24)cn1	29.8	52.6	55.3	63.9*	-31.6	7.0
COc1ccc(S(=O)(=O)Nc2ccccc2C(=O)NC2CC2)cc1NC(C)=O	-3.8	-5.2	7.1	-10.2	3.3	2.8
O=c1c(Br)ccc(Br)cc1Br	4.3	8.2	-131.0	-35.2	57.7*	52.9*
Cc1ccc(NC(=O)c2ccc(F)cc2)cc1S(=O)(=O)N1CCCCCC1	6.5	6.0	-10.2	3.8	12.0	24.2
C[C@H]1COc2cc(Br)ccc2S(=O)(=O)N1Cc1cn(Cc2ccc(Br)cc2)nn1	/	/	/	/	-5.8	-0.2
CCCCOc1ccc(C(=O)NC2CCCCN(Cc3ccc(Cl)cc3)C2=O)cc1 (stereo not drawn)	/	/	/	/	13.7	13.6
CC(C)(C)c1ccc(C(=O)Nc2sc3c(c2C(=O)O)CCC3)cc1	3.6	84.4*	66.8*	77.4*	67.6*	29.2
CC[C@@]1(O)C(=O)OCc2c1cc1n(c2=O)Cc2cc3c(CN(C)C)c(O)ccc3nc2-1	61.3*	86.2*	22.2	71.1*	45.5	-5.0
COc1ccc(C(=O)CSc2nnc(-c3ccc(C(C)(C)C)cc3)n2C)cc1	/	/	/	/	-1.1	6.1
O=C(Nc1ccc(NC(=O)c2ccco2)cc1)c1ccc2c(c1)OCCO2	31.5	-28.2	2.8	-2.8	61.3*	29.3
O=C(Nc1c(-c2ccc(C(F)(F)F)cc2)nc2ncccn12)c1ccc(F)cc1	/	/	/	/	-26.9	14.7
CN(C)S(=O)(=O)c1cccc(NC(=S)Nc2cccc3cnccc23)c1	-0.8	36.8	48.6	34.2	41.5	43.5*
COc1ccc(C(NC(=O)C(C)C)c2ccc3cccnc3c2O)cc1 (stereo not drawn)	50.6	70.2	22.5	32.5	27.3	-13.9
CCn1c(/C=C/N(C(C)=O)c2ccccc2)[n+](CCCS(=O)(=O)[O-])c2cc(Cl)c(Cl)cc21	-9.8	2.1	5.7	8.0	7.7	-29.5
COc1cccc(N2C(=O)CC(NNC(=O)c3cccs3)C2=O)c1 (stereo not drawn)	-14.9	-24.7	-4.8	2.1	99.8*	13.1
C=CCN(CC=C)c1ncnc2[nH]ncc12	-10.2	29.0	54.7	53.1	53.2*	20.5
O=C(O)c1cc([N+](=O)[O-])ccc1N1CCCCC1	-10.1	13.4	-1.1	18.1	-28.9	-8.4

High-throughput results from PubChem.
